Screens: PubChem BioAssay, National Center for Advancing Translational Sciences (NCATS)
G9a block = G9a (human) methyltransferase inhibition. Q96KQ7. G9a H3K9 monomethylation, AlphaScreen, 2 h. Potency, µM (highest dose often 102 µM), inactives show at the top dose activity, negative = inhibition, usual class: inhibitors. actives 8.8% (n = 350,000); note: % is set by controls: 0 for no effect and ±100 for the full control effect; nearly all actives have a fitted effect of over 75% in size
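G9a (20 nM) was preincubated 15 min with compound, then reacted 2 h at room temperature with 500 nM biotin-H3K9 peptide and 20 µM SAM. Monomethyl-H3K9 detected by AlphaScreen using anti-H3K9me1 antibody.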
JMJD2A Tudor inh = blocks the human JMJD2A Tudor domain. Potency, µM (doses to about 114 µM), without a hit: at the top dose activity change, negative = inhibition, hits mostly inhibitors. AlphaScreen JMJD2A-Tudor / H3K4me3 peptide binding. AID 504339. actives 4.4% (n = 390,000); note: % is set by controls: 0 for no effect and ±100 for the full control effect; nearly all actives have a fitted effect of over 50% in size
Target sequence (O75164 whole entry, looked up, the tested form may be a part): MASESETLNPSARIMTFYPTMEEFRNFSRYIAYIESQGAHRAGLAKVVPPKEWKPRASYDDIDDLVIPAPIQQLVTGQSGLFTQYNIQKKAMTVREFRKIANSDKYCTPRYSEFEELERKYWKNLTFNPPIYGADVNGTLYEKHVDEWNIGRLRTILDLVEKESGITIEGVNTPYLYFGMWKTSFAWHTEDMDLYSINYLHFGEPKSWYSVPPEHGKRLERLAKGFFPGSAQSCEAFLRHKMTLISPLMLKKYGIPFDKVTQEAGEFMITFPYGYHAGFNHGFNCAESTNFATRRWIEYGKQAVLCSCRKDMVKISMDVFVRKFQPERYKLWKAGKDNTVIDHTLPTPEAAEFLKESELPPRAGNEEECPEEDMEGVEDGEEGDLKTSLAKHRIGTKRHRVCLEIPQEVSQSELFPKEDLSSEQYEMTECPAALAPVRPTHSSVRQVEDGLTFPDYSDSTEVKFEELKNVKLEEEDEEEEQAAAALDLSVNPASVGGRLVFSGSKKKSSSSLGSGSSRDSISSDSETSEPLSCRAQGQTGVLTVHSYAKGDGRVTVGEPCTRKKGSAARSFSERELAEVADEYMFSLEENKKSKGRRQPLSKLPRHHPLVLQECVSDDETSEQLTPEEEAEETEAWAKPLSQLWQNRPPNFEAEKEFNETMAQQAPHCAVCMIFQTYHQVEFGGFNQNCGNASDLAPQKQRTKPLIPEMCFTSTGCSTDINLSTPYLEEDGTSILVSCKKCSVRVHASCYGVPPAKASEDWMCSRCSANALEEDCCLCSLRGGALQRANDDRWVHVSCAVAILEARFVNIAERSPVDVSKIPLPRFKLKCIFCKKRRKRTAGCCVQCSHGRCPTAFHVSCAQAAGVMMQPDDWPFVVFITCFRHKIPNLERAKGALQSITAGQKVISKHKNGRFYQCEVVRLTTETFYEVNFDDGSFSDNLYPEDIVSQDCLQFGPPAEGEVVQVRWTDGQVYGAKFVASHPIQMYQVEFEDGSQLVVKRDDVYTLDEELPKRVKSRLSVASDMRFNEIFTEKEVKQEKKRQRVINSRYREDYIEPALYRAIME
BAZ2B block = inhibitors of human BAZ2B bromodomain; Q9UIF8; AlphaScreen BAZ2B-H3K14Ac peptide displacement; Potency, µM (highest dose often 114 µM), inactives show at the highest dose activity change, negative = inhibition, hits mostly inhibitors; actives 4.4% (n = 360,000); note: % is set by controls: 0 for no effect and ±100 for the full control effect; nearly all actives have a fitted effect of over 60% in size
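Multi-concentration screen (max 110 uM) measuring displacement of acetylated histone H3 peptide from BAZ2B by AlphaScreen, using 50 nM protein, 50 nM peptide and 10 ug/mL streptavidin donor plus Ni-chelate acceptor beads.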
HP1b chromo inh = blocks HP1-beta chromodomain binding to methylated histone tails; AlphaScreen HP1-beta / biotin-H3K9me3 peptide binding; AID 540317; actives 0.56% (n = 390,000); Potency, µM (top dose mostly 114 µM), for inactives: at the highest dose activity change, negative = inhibition, usual class: inhibitors; P83916; note: nearly all actives have a fitted effect of over 70% in size
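HP1-beta protein (50 nM final) preincubated 30 min at room temperature with biotinylated H3(1-18)K9me3 peptide (50 nM) in PBS pH 7.4, 0.01% Tween-20, then compound added for 30 min. AlphaScreen streptavidin donor/nickel chelate acceptor beads (10 ug/mL final), 30 min dark, luminescence read.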
Sfp PPTase inh = Sfp phosphopantetheinyl transferase inhibition; Q9F4F7; Biochemical Sfp PPTase activity, qHTS; Potency, µM, for inactives: largest response in the series, negative = inhibition, actives largely listed as inhibitors; actives 3.5% (n = 310,000);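 note: the enzyme is Sfp with the accession as filed and its product quenches rhodamine fluorescence; 0% = enzyme reaction without inhibitor and -100% = no enzyme wells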
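Compounds were incubated with enzyme (final 15 nM) for 15 min at room temperature before substrate addition started the reaction. Fluorescence at 525 nm excitation, 598 nm emission was recorded immediately and after 30 minutes.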
Starred values were filed as active, the others as inactive; [ ] = another dose, or the depositor's remark. Shown are actives, neighbours in structure and some others; about 12% of the full set was active somewhere. Calls come from the whole dose curve; as a rule, active = well fitted curve in the direction sought with a large enough effect; inconclusive = small, poorly fitted or top-dose-only effect, or another doubt; inactive = no such curve, though single readings can be large; an effect the other way counts as inactive or inconclusive. Potency is the fitted concentration of half-maximal effect.

How did COc1ccc(-c2csc(Nc3ccc(S(=O)(=O)Nc4cc(C)on4)cc3)n2)cc1 do in these assays?
G9a block: 45µM*; JMJD2A Tudor inh: inconclusive; BAZ2B block: inconclusive; HP1b chromo inh: -32%; Sfp PPTase inh: -25%

Results for Oc1ccc(-c2ccccc2)cc1CN1CCCCCC1 ?
G9a block: -2%[2.33 µM]; JMJD2A Tudor inh: -11%; BAZ2B block: 5%; HP1b chromo inh: 51%; Sfp PPTase inh: 89µM*

What do the screens show for `COc1cccc(/C=N/n2c(C3CCCCC3)n[nH]c2=S)c1OC`?
G9a block: inconclusive; JMJD2A Tudor inh: inconclusive; BAZ2B block: 6%; HP1b chromo inh: 36%; Sfp PPTase inh: -3%

How did CCCN(C(=O)c1nn(-c2ccc(C)cc2)c(=O)c2c1c1ccccc1n2C)c1ccccc1C do in these assays?
G9a block: -25%[59 µM]; JMJD2A Tudor inh: -12%; HP1b chromo inh: inconclusive

Results for CC(C)Cc1nnc(NC(=O)CS(=O)(=O)Cc2ccccc2)s1 ?
G9a block: 8.9µM*; JMJD2A Tudor inh: -18%; BAZ2B block: -22%; HP1b chromo inh: -5%; Sfp PPTase inh: -16%

Results for CC(C)NC(=O)N(C)C[C@H]1Oc2ccc(NC(=O)C3CC3)cc2C(=O)N([C@H](C)CO)C[C@@H]1C ?
JMJD2A Tudor inh: -6%; HP1b chromo inh: 55%

What do the screens show for `CC[C@@]1(C(=O)OC)N[C@H](CN(C)C(=O)Nc2ccc(Cl)cc2)[C@@H]2C(=O)N(Cc3ccccc3)C(=O)[C@@H]21`?
JMJD2A Tudor inh: -18%; HP1b chromo inh: 18%

How did CC(C)n1c(SCC(=O)Nc2ccc(N3CCOCC3)cc2)nnc1-c1ccco1 do in these assays?
G9a block: -39%; JMJD2A Tudor inh: 32µM*; BAZ2B block: -16%; HP1b chromo inh: 31%; Sfp PPTase inh: 5%

Results for CCOc1ccc(NC(=O)c2c(NCc3cccs3)sc3c2CCC(C)C3)cc1 (centres undefined) ?
G9a block: inconclusive; JMJD2A Tudor inh: inconclusive; BAZ2B block: -38%; HP1b chromo inh: 26%

What do the screens show for `CCOc1cc(CNc2ccc(OC)cc2)cc(Br)c1OCC(=O)NC(C)(C)C`?
G9a block: inconclusive; JMJD2A Tudor inh: 22µM*; BAZ2B block: 18µM*; HP1b chromo inh: inconclusive; Sfp PPTase inh: -15%

Results for CCCCc1nc2ccn(CC(=O)N(C)C)c(=O)c2n1Cc1ccc(-c2ccccc2-c2nn[nH]n2)cc1 ?
G9a block: -9%[59 µM]; Sfp PPTase inh: 50µM*

How did O=C1CCCC(O)=C1N=Nc1ccc(C(=O)O)cc1 do in these assays?
G9a block: 8.9µM*; JMJD2A Tudor inh: -12%[11.4 µM]; BAZ2B block: 22µM*; HP1b chromo inh: 45µM*; Sfp PPTase inh: -4%

Results for O=C1c2ccccc2C(Nc2cccc(C(F)(F)F)c2)N1Cc1ccco1 (centres undefined) ?
G9a block: 71µM*; JMJD2A Tudor inh: inconclusive; BAZ2B block: -7%; HP1b chromo inh: 18%; Sfp PPTase inh: 40µM*

How did O=C(CNC1CCCCC1)Nc1cccc(C(F)(F)F)c1 do in these assays?
JMJD2A Tudor inh: -17%; BAZ2B block: 6%; HP1b chromo inh: 21%; Sfp PPTase inh: 8%

How did O=[N+]([O-])c1ccc(C2=Nn3c(Cn4nnc5ccccc54)nnc3SC2)cc1 do in these assays?
JMJD2A Tudor inh: 56µM*; BAZ2B block: -37%; HP1b chromo inh: inconclusive; Sfp PPTase inh: 20µM*

How did Cc1ccc(NC(=O)c2sc3nc(N4CCOCC4)c4c(c3c2N)CC(C)(C)OC4)cc1 do in these assays?
G9a block: 0%[59 µM]; JMJD2A Tudor inh: -11%; BAZ2B block: 31%; HP1b chromo inh: 33%; Sfp PPTase inh: 32µM*

What do the screens show for `CCOC(=O)C(C(=O)OCC)C(C(=O)OCC)N1CCOCC1` (centres undefined)?
G9a block: 1.6µM*; JMJD2A Tudor inh: inconclusive; BAZ2B block: 2%; HP1b chromo inh: inconclusive; Sfp PPTase inh: 22µM*

Results for COC(=O)c1ccc(NS(=O)(=O)c2ccc3[nH]c4c(c3c2)CCCC4)cc1 ?
G9a block: inconclusive; JMJD2A Tudor inh: inconclusive; BAZ2B block: 71µM*; HP1b chromo inh: -21%

What do the screens show for `Cc1cc(C=O)c(C)n1-c1ccc(N2CCCCC2)c([N+](=O)[O-])c1`?
G9a block: 13µM*; JMJD2A Tudor inh: 35µM*; BAZ2B block: 40µM*; HP1b chromo inh: inconclusive; Sfp PPTase inh: 18%

What do the screens show for `COc1ccc(C(=S)N2CCN(S(=O)(=O)c3ccccc3)CC2)cc1`?
G9a block: 13%; JMJD2A Tudor inh: 24%; BAZ2B block: -23%; HP1b chromo inh: 58%; Sfp PPTase inh: 6%

What do the screens show for `O=C(COc1ccccc1)Nn1cnc2ccccc21`?
G9a block: 20µM*; JMJD2A Tudor inh: -15%; BAZ2B block: inconclusive; HP1b chromo inh: 31%; Sfp PPTase inh: inconclusive

How did CCc1ccc(OCc2n[nH]c(=S)n2Cc2ccccc2)cc1 do in these assays?
G9a block: -26%; JMJD2A Tudor inh: inconclusive; BAZ2B block: -12%; HP1b chromo inh: -2%; Sfp PPTase inh: 4%

Results for CN(CC(=O)NC1CCCCCC1)S(=O)(=O)c1ccc(F)cc1 ?
G9a block: 23%; JMJD2A Tudor inh: -3%; BAZ2B block: 2%; HP1b chromo inh: 26%; Sfp PPTase inh: 7%

How did CCCc1cc(=O)oc2c(C)c(OS(C)(=O)=O)ccc12 do in these assays?
JMJD2A Tudor inh: 11%; HP1b chromo inh: 62%

How did Cc1ccc(C)c(NC(=O)CN(C)C(C)C(=O)N2CCCC2)c1 (centres undefined) do in these assays?
JMJD2A Tudor inh: -3%; HP1b chromo inh: 0%

What do the screens show for `C#CCOCCOCCOCCNc1nc(N2CCOCC2)nc(N2CCN(C(=O)[C@H](Cc3cc4ccccc4[nH]3)n3cc([C@@H](N)Cc4ccc(O)cc4)nn3)CC2)n1`?
G9a block: inconclusive; JMJD2A Tudor inh: inconclusive; BAZ2B block: inconclusive; HP1b chromo inh: -7%; Sfp PPTase inh: 16%

How did CCCCC(=O)Nc1nc2c(OC)cc([N+](=O)[O-])cc2s1 do in these assays?
G9a block: 0%; JMJD2A Tudor inh: -18%; BAZ2B block: -12%; HP1b chromo inh: 35%; Sfp PPTase inh: 13%

What do the screens show for `Nc1nc(NCc2ccccc2Cl)c2[nH]cnc2n1`?
JMJD2A Tudor inh: -33%; HP1b chromo inh: 3%

How did CCNc1nc(Cl)nc(-c2cn(-c3ccccc3)c3ccccc23)n1 do in these assays?
G9a block: 71µM*; JMJD2A Tudor inh: -9%; BAZ2B block: 13%; HP1b chromo inh: 41%; Sfp PPTase inh: inconclusive
